# Bioassay records (PubChem)
# Only some compounds are listed: those with a hit (about 3.3% of all), similar ones and a draw of the others.
# Luc counter = Counterscreen for Luciferase (Kinase-Glo TM) Inhibition; Kinase-Glo luciferase, ATP luminescence, 8 min; Potency, µM (doses to about 38.3 µM), actives largely listed as inhibitors; 200,000 compounds, 0.28% hits; AID 1379, 2008; further: nearly all actives have a fitted effect of over 60% in size
#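 Substrate mix (final 50 mM imidazole pH 7.2, 50 mM KCl, 7 mM MgCl2, 10 uM ATP, 0.01% Tween 20, 0.05% BSA) plus pin-tool compound, then Kinase-Glo detection mix; 8 min ambient, luminescence read.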
# Tau fluor cs = Counterscreen qHTS for Inhibitors of Tau Fibril Formation, Fluorescence Polarization; tau K18 P301L Alexa594 fluorescence, heparin fibrillization; Potency, µM (highest dose often 57.7 µM); 280,000 compounds, 0.93% hits; AID 1463, 2008; further: nearly all actives have a fitted effect of over 55% in size
#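 Human tau K18 P301L (15 uM unlabeled, 0.24 uM Alexa 594-labeled) in 100 mM sodium acetate pH 7 with 20 uM heparin, 6 hr at 37 C. ThT 30 uM added, 1 hr ambient; Alexa 594 FP and total fluorescence read at 555/632 nm.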
# Tau fibril ThT = qHTS for Inhibitors of Tau Fibril Formation, Thioflavin T Binding. Microtubule-associated protein tau (Homo sapiens), P10636. recombinant tau K18 P301L (four-repeat tau fragment), heparin-induced fibrillization, ThT fluorescence. Potency, µM (highest dose often 57.4 µM), actives largely listed as inhibitors. 270,000 compounds, 2.1% hits. AID 1460, 2008; further: nearly all actives have a fitted effect of over 55% in size
# Target sequence (P10636 561-689 P618L limits assumed): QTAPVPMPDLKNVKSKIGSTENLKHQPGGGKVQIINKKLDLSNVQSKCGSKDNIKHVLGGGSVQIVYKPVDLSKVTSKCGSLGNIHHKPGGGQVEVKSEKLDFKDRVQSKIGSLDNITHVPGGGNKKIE
#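 Aggregation was driven by heparin (20 uM final) acting on recombinant tau […] bearing P301L in 100 mM sodium acetate pH 7; fibrils were detected with Thioflavin T.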
# Tau fibril FP = qHTS for Inhibitors of Tau Fibril Formation, Fluorescence Polarization; 280,000 compounds, 0.39% hits; Potency, µM (doses to about 57.7 µM), hits mostly inhibitors; Microtubule-associated protein tau (Homo sapiens), P10636; K18 P301L tau heparin fibrillization, Alexa594 FP, 6 h; AID 1468, 2008; further: nearly all actives have a fitted effect of over 55% in size
#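 Read-out: fluorescence polarization of Alexa 594-labeled tau (0.24 uM), 555 nm excitation, 632 nm emission. Mixtures held 15 uM unlabeled K18 P301L, compound and 20 uM heparin, pH 7 acetate buffer, incubated 6 hr at 37 C.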
# NPSR antag = qHTS Assay for Antagonists of the Neuropeptide S Receptor: cAMP Signal Transduction; Q6W5P4; CHO-NPSR cells, cAMP TR-FRET, antagonist mode; Potency, µM (highest dose often 38.3 µM), hits mostly inhibitors; 220,000 compounds, 1% hits; AID 1461, 2008; further: nearly all actives have a fitted effect of over 50% in size
# Target sequence (Q6W5P4 whole entry, looked up): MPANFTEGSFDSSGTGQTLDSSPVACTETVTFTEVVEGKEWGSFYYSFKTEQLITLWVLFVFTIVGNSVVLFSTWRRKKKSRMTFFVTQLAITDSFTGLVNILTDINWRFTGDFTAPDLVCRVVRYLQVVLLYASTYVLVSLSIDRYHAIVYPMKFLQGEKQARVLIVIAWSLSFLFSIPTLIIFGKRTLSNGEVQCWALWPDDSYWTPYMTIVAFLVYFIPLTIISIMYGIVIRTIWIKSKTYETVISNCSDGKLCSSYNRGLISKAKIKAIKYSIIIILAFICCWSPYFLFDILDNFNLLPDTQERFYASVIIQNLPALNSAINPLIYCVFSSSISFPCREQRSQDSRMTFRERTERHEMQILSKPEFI
# Hits are given with their value; . = inactive; ? = inconclusive; / = no result shown; [ ] = another dose, or the depositor's remark. The call rests on the fitted dose curve; in most records, active means well fitted curve in the direction sought with a large enough effect; inconclusive means small, poorly fitted or top-dose-only effect, or another doubt; inactive means no such curve, though single readings can be large; an effect the other way counts as inactive or inconclusive.
SMILES,Luc counter,Tau fluor cs,Tau fibril ThT,Tau fibril FP,NPSR antag
CN(C)C(=O)Oc1ccc(OCc2nc3ccccc3[nH]2)cc1,11.2µM,.,.,.,.
CN(C)S(=O)(=O)c1ccc(C(=O)NCCSc2c(-c3ccccc3)[nH]c3ccccc23)cc1,/,3.98µM[quencher],.,.,/
O=C(NCCSc1c(-c2ccccc2)[nH]c2ccccc12)c1ccc(S(=O)(=O)N2CCOCC2)cc1,/,6.31µM[quencher],.,?,/
Cc1c(C)n(O)c2ccc3nonc3c12,/,.,31.6µM,?,.
O=c1[nH]c(=S)n(C2CC2)c(O)c1/C=N/Nc1ccccc1,.,.,11.2µM,?,.
O=C1NC(=O)C(=C/C=C/c2coc3ccc(Br)cc3c2=O)C(=O)N1,/,.,7.94µM,?,.
O=c1c(C=NCc2cccs2)c(O)n(C2CCCCC2)c(=O)n1C1CCCCC1,.,.,.,.,?
O=C1NC(=O)N(Cc2ccccc2Cl)C(=O)/C1=C/N1CCOCC1,.,.,17.8µM,?,.
FC(F)(F)c1ccc2c(c1)N(CCCN1CCN(CCCl)CC1)c1ccccc1S2,.,?,?,.,7.94µM
N[C@]1(C(=O)O)CC[C@@H](C(=O)O)C1 (racemic),/,.,.,.,/
Cc1ccc(-c2nnc(Nc3ccc(Br)cc3)c3ccccc23)cc1S(=O)(=O)NCc1nc2ccccc2[nH]1,/,?,.,?,/
O=C1NC(=O)C(=Cc2ccc(-c3cc(Cl)ccc3[N+](=O)[O-])o2)C(=O)N1,.,.,7.94µM,.,?
O=c1c(C=Nc2cccnc2Cl)c(O)n(CCCCl)c(=O)n1C1CCCCC1,.,.,.,.,10µM
O=c1[nH]c(O)c(N=Nc2ccc(S(=O)(=O)N3CCOCC3)cc2)c(=O)[nH]1,.,.,?,.,.
CO[C@H]1[C@H](O)[C@H](O[C@@H]2[C@H](Oc3cccc4c(O)c5c(=O)oc6ccc(C)c7c(=O)oc(c34)c5c67)O[C@@H](C)[C@H](O)[C@H]2O)O[C@@H](C)[C@@H]1O,.[7.66 µM],/,/,/,/
CCc1c(C)nc(N)nc1N1N=C1SC(C(C)=O)C(C)=O,.,.,17.8µM,?,.
CN(C)C(=O)Oc1ccc(OC(=O)N(C)C)cc1,.,.,.,.,.
CCC(C)n1c(O)c(/C=N/Nc2ccccc2)c(=O)[nH]c1=S (configuration not stated),.,?,17.8µM,.,.
CCC(Sc1ccccc1)C(=O)OC1CC2CCC(C1)N2C (configuration not stated),/,.,.,.,/
CC(C)=C[C@H]1[C@@H](C(=O)OCc2cc3c(cc2Cl)OCO3)C1(C)C,.[7.66 µM],/,/,/,/
OCCN1CCN(CCCN2c3ccccc3Sc3ccc(C(F)(F)F)cc32)CC1,.,?,?,.,?
Cn1cccc1/C=C1/C(=O)NC(=O)N(Cc2ccc(F)cc2)C1=O,/,/,/,/,.
CN1C2CCC1/C(=C/c1ccccn1)C(=O)/C2=C\c1ccccn1,.,.,4.47µM,?,.
O=c1[nH]c(=O)n(CCC2=CCCCC2)c(O)c1/C=N/Nc1ccccc1,.,.,.,.,.
Cn1cccc1/C=C1/C(=O)NC(=S)N(Cc2ccc(F)cc2)C1=O,/,11.2µM[quencher],/,35.5µM,?
SMILES,Luc counter,Tau fluor cs,Tau fibril ThT,Tau fibril FP,NPSR antag
c1ccc(CCCN2CCN(CCOC(c3ccccc3)c3ccccc3)CC2)cc1,.,.,?,.,15.8µM
CCN=C=NCCCN(C)C,.[7.66 µM],/,/,/,/
[N-]=[N+]=NCC(=O)c1c[nH]c(=O)[nH]c1=O,.[7.66 µM],/,/,/,/
O=C1NC(=O)C(=CN2CCc3ccccc32)C(=O)N1,.,.,10µM,?,.
C[C@@]12CC[C@H]3[C@H](CCC4=CC(=O)CC[C@H]43)[C@H]1CC[C@H]2OC1(O)C(=O)c2ccccc2C1=O,.[7.66 µM],/,/,/,/
CC1=C2C(=O)[C@@H]3[C@@H](CC=C4C[C@@H](O)CC[C@@]43C)[C@H]2CC[C@@]12O[C@H]1C[C@H](C)CN[C@H]1[C@@H]2C,.[7.66 µM],/,/,/,/
O=C(Oc1ccccc1)N1CCC[C@@]2(CCN(Cc3ccccc3)C2)C1,.,/,/,/,/
N#CC(C#N)=NNc1ccc(S(=O)(=O)N2CCCC2)cc1,.,.,17.8µM,.,.
CN(C)c1ccc(C=C2C(=O)NC(=S)NC2=O)cc1[N+](=O)[O-],.,?,31.6µM,?,.
O=c1[nH]c(=S)n(C2CC2)c(O)c1/C=N/Nc1cccc2ccccc12,/,?,11.2µM,?,.
c1cncc([C@H]2CCCCN2)c1,.,.,.,.,/
O=c1[nH]c(=O)n(CCC2=CCCCC2)c(O)c1/C=N/Nc1cccc2ccccc12,/,?,17.8µM,?,.
CCCCC(=O)N/N=C/c1c(O)n(C2CC2)c(=S)[nH]c1=O,.,.,?,.,.
O=C1NC(=O)N(Cc2ccccc2)C(=O)/C1=C\N1CCCc2ccccc21,.,.,.,.,.
CN(C)c1ccc(C=C2C(=O)NC(=O)NC2=O)cc1[N+](=O)[O-],.,.,?,.,.
O=C(O)C1Sc2[nH]c(=O)sc2C2c3cc(Cl)ccc3OC(=O)C12 (configuration not stated),.,?,22.4µM,.,.[7.67 µM]
